aSyn rescue – qHTS of alpha-syn Inhibitors. Yeast expressing alpha-synuclein, growth rescue, BacTiter-Glo, 24 h. Potency, µM (doses to about 46.1 µM), without a hit: at the top dose growth rescue (activation), usual class: activators. actives 0.14% (n = 370,000). AID 652106, 2013; further: potency means the concentration at half of the fitted maximal effect; % of control where 0% means no effect; nearly all actives have a fitted effect of over 65% in size
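Screening used galactose-induced yeast with toxic alpha-synuclein levels, exposed to compound for 24 hr at 30 deg C. Cell growth, read with BacTiter-Glo luminescence, gave the measured signal.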
FUS suppressor – qHTS for Suppressors of FUS Proteinopathy: Primary screen using FUS-linked yeast assay. S. cerevisiae FUS-expressing, growth rescue, OD600, 24 h. Potency, µM (titrated, usually from 76.6 µM), usual class: activators. actives 0.24% (n = 390,000);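 further: potency means the concentration at half of the fitted maximal effect; plate controls were DMSO vehicle for no effect and reference control for full effect; nearly all actives have a fitted effect of over 55% in size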
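Cultures pregrown in 2.5% raffinose medium are shifted to minimal medium containing 2% galactose to express toxic FUS. Compounds are tested at several concentrations. After 24hr at 30C, growth is quantified at 600 nm absorbance.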
LDHA block – qHTS assay for inhibitors of human lactate dehydrogenase; activity change, % (values are at about 110 or 230 µM); purified LDHA, NADH/diaphorase-resazurin fluorescence; active compounds read low; actives 0.15% (n = 480,000); AID 1347041, 2019; in the data active means activity change below about -30%; inconclusive means mostly about -25% to -30%;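 further: plate controls were DMSO wells for no effect and wells without enzyme for full effect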
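LDH5 2 nM; NADH 0.06 mM, pyruvate 0.2 mM; 200 mM Tris pH 7.4, EDTA, Tween-20; 5 min RT. Detection: diaphorase 0.133 mg/mL + resazurin 37 µM, fluorescence ex540/em590 at 0 and 20 min; normalized to enzyme-free and DMSO wells.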
mIDH1 inhibitor – qHTS for Inhibitors of mutant isocitrate dehydrogenase 1 (IDH1): qHTS | Isocitrate dehydrogenase [NADP] cytoplasmic (Homo sapiens), O75874 | IDH1-R132H enzyme, NADPH consumption, diaphorase/resazurin fluorescence | Potency, µM (top dose mostly 76.6 µM), without a hit: top-dose activity change, negative = inhibition, usual class: inhibitors | actives 0.093% (n = 390,000) | AID 602179, 2012; further: potency means the concentration at half of the fitted maximal effect; on the % scale 0 is the no-effect control and ±100 the full control effect; nearly all actives have a fitted effect of over 65% in size
Target sequence (O75874 whole entry R132H, stated change not applied): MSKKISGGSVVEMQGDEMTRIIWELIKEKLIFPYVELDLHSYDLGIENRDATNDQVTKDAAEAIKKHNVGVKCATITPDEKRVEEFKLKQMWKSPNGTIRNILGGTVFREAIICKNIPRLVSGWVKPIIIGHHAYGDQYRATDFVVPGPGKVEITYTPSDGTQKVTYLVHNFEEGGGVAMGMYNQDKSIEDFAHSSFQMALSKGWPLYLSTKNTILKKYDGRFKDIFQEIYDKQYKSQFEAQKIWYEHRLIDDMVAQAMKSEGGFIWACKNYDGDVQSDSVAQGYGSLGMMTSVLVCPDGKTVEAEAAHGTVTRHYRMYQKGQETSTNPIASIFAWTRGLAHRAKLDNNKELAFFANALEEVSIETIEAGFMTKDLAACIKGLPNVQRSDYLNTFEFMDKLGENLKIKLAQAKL
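IDH1-R132H (0.5 ug/mL) preincubated 30 min with compound, then NADPH (0.016 mM) and alpha-KG (2 mM) added; 80 min at RT, pH 7.5. Remaining NADPH coupled via diaphorase/resazurin to fluorescence (540/590 nm); concentration-response curves normalized to no-enzyme control.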
TDP43 rescue – qHTS of TDP-43 Inhibitors; TDP-43 expressing yeast growth rescue, BacTiter-Glo, 24 h; Potency, µM (series often up to 46.1 µM), without a hit: top-dose growth rescue (activation), most hits filed as activators; actives 1.8% (n = 410,000); further: potency means the concentration at half of the fitted maximal effect; % of control where 0% means no effect; nearly all actives have a fitted effect of over 50% in size
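Galactose-induced TDP-43 yeast, OD600=0.02, compound pinned; 24 hr, 30 deg C; BacTiter-Glo luminescence for growth. Inhibitors of TDP-43 toxicity read as activators.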
Abeta yeast res – qHTS for compounds that reverse cellular toxicity of Amyloid beta (A-beta) peptide in yeast: Primary Screen; yeast expressing A-beta42, growth rescue, OD600, 48 h; response scale: 0% DMSO, 100% iron-clioquinol control; actives 0.063% (n = 410,000); Potency, µM (doses to about 46.1 µM), actives largely listed as activators; further: potency means the concentration at half of the fitted maximal effect; nearly all actives have a fitted effect of over 55% in size
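Growth rescue measured by 600 nm absorbance after 48 h yeast culture at 30 C with compound. Values normalized between DMSO and an equimolar ferric chloride plus clioquinol control.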
The depositor's hits bear a star; i = inactive; ? = inconclusive; . = no result given; ! = a repeat was not active; [ ] = remark or other dose. This is a sample that favours compounds with a hit; in the whole collection about 2% have one here. Unless noted, the call rests on the fitted dose curve; in most records, active means well fitted curve in the direction sought with a large enough effect; inconclusive means small, poorly fitted or top-dose-only effect, or another doubt; inactive means no such curve, though single readings can be large; an effect the other way counts as inactive or inconclusive.

SMILES | aSyn rescue | FUS suppressor | LDHA block | mIDH1 inhibitor | TDP43 rescue | Abeta yeast res
O=C(N/N=C/C=C/c1ccccc1)NC1CCCCC1 | ? | i | -0.1 | 2.2% | 17.8µM* | ?
COc1ccc(CCNc2ncnc3c2c(-c2ccccc2)cn3-c2ccc(Cl)cc2)cc1OC | . | 14.1µM* | -7.2 | -5.5% | ? | i
CC(=O)Oc1ccc(-c2nc3cc(Cl)ccc3c(=O)o2)cc1 | -0.2% | i | -20.1 | -1.2% | 3.98µM* | i
CCCCN(C)C(=O)Cn1c(=O)c(S(=O)(=O)c2ccccc2)cc2ccccc21 | . | . | -21.5 | . | . | .
CC(=O)c1sc(NC(=O)c2ccc(Cn3cc(Br)cn3)o2)nc1C | -5.1% | i | 2.3 | 4.2% | -16.9% | i
O=c1[nH]c(/C=C/c2ccccc2Cl)c([N+](=O)[O-])c(=O)[nH]1 | -11.2% | i | -8.7 | -20.7% | 5.0% | i
COc1ccc(CNC(=O)C2Cc3c(-c4ccccc4)ccnc3O2)cc1OC (stereo not given) | -5.1% | i | 0.3 | . | -14.6% | i
Cc1ccc(-c2cc(C(=O)Nc3ncccc3C)c3ccccc3n2)s1 | . | . | 1.6 | . | . | .
C=CC#CC[N+](C)(C)CC#Cc1cccc2ccccc12 | . | . | 27.8 | . | . | .
CN(CC(=O)Nc1ccc(Cl)c(C(F)(F)F)c1)Cc1cc(Cl)cc2c1OCOC2 | . | . | 0.7 | . | . | .
O=C(COC(=O)/C=C/c1ccc(C(F)(F)F)cc1)NCc1ccco1 | -5.0% | i | -2.3 | -9.2% | 17.8µM* | i
O=C(CCc1ccccc1)NC1(C(F)(F)F)C(=O)Nc2c1c(=O)[nH]c(=O)n2Cc1ccccc1 (stereo not given) | . | . | -35.0* | . | . | .
CC1(C)Cc2c(C#N)c(NCCCO)nc(-c3ccccc3)c2CO1 | 2.8% | i | 5.7 | -5.1% | 12.6µM* | i
CC(=O)c1ccc(N2CCN(C(=O)Nc3ccc(C(C)C)cc3)CC2)cc1 | -23.2% | i | -5.6 | -1.5% | 17.8µM*! | i
COc1nnc(-c2ccc(N3CCCCC3)c(NC(C)=O)c2)c2ccccc12 | 6.0% | i | -3.0 | 1.8% | 22.4µM* | i
CCOC(=O)C1CCCN(C(=O)c2sc3nc(-c4ccc(OC)cc4)cn3c2C)C1 (stereo not given) | . | ? | 0.0 | -7.2% | 11.2µM* | i
CCOC(=O)C1CCN(C(=O)c2sc3nc(-c4ccccc4)cn3c2C)CC1 | -1.7% | . | 2.5 | 7.8% | ? | i
CCN(C(=O)c1cnc(N2CCN(c3ncccn3)CC2)c2ccccc12)c1cccc(Cl)c1 | -18.3% | i | -1.4 | 4.4% | ? | i
O=c1oc2ccc(Br)cc2cc1-c1csc(Nc2c(F)cccc2F)n1 | . | . | 0.4 | . | . | .
CC(=O)Nc1ccc(C2=CC(=O)C[C@H](c3ccc4c(c3)OCO4)C2)cc1 | -4.5% | i | 0.0 | -6.4%[38.3 µM] | 22.4µM* | i
COc1cc(NC(=O)c2csc(-c3ccncc3)n2)cc(C(=O)Nc2cccc(C(F)(F)F)c2)c1 | 0.6% | ? | -2.3 | -9.4% | 20µM* | i
O=c1cc(O)c2ccc(O)cc2o1 | ? | i | -5.9 | 0.1% | 14.1µM* | i
CCOc1ccc(C2Nc3c(C)cccc3-c3cc(C)nn32)cc1 (stereo not given) | . | i | -7.4 | 25.7% | 11.2µM* | ?
CCCC(=O)N1CCN(c2nc(-c3ccco3)c3c(c2C#N)CCCC3)CC1 | . | . | 2.6 | . | . | .
N/C(=N\OC(=O)CCC1CCCC1)c1ccc(Br)cc1 | -49.9% | . | -3.1 | 1.3% | 6.31µM* | i

High-throughput results from PubChem BioAssay.
